Reference: PubChem BioAssay (NCI)
The panel holds about 79,000 compounds, 15% with a hit somewhere; the sample as a whole holds those more often. Calls of active or inactive are those of the source. Rule as the data show it: active = growth inhibition above about 70%; inactive = the rest.

Columns and labels:
[1] = NCI Yeast Anticancer Drug Screen. Data for the rad52 strain (AID 147);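 also: 0% = growth of vehicle-treated control cultures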; conditions: S. cerevisiae rad52 mutant growth inhibition, stronger effect = higher value
Outline: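 Inhibition of yeast growth, referenced to vehicle controls, was the measured output for a strain with defective DNA damage repair.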

[2] = NCI Yeast Anticancer Drug Screen. Data for the wt1 strain (AID 149);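 also: 0% = growth of vehicle-treated wt1 cultures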; conditions: S. cerevisiae wt1 strain (SPY 50644) growth inhibition, stronger effect = higher value
Outline: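 wt1 yeast, compound-treated; % growth inhibition vs vehicle control.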

[3] = NCI Yeast Anticancer Drug Screen. Data for the rad50EPP+ strain (AID 151);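 also: 0% = growth of vehicle-treated control cultures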; conditions: S. cerevisiae rad50 mutant strain, stronger effect = higher value
Outline: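 Genetically defined yeast (rad50EPP+, DNA damage repair alteration) is grown with compound, and inhibition of growth is expressed relative to vehicle-treated controls.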

[4] = NCI Yeast Anticancer Drug Screen. Data for the rad50 strain (AID 155);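 also: 0% = growth of vehicle-only cultures of the same strain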; conditions: S. cerevisiae rad50 strain growth inhibition, stronger effect = higher value
Outline: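 Genetically altered yeast (DNA repair pathway); compound treatment; growth inhibition vs vehicle ctrl.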

[5] = NCI Yeast Anticancer Drug Screen. Data for the mec2-1 strain (AID 157); conditions: S. cerevisiae mec2-1 strain, stronger effect = higher value
Outline: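 Each compound was tested on mec2-1 yeast, a strain altered in DNA damage repair or cell cycle control. Growth inhibition is reported relative to vehicle.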

[6] = NCI Yeast Anticancer Drug Screen. Data for the rad14 strain (AID 159);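 also: 0% = growth of vehicle-treated control cultures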; conditions: S. cerevisiae rad14 strain growth inhibition, stronger effect = higher value
Outline: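 Test compounds were applied to a repair-deficient yeast strain. Its growth was then compared with that of cultures given vehicle alone, and inhibition was expressed relative to those controls.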

[7] = NCI Yeast Anticancer Drug Screen. Data for the sgs1 mgt1 strain (AID 161);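 also: 0% = growth of cultures given vehicle only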; conditions: S. cerevisiae sgs1 mgt1 strain, stronger effect = higher value
Outline: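 Read-out: growth inhibition vs vehicle controls. Cells: mutant yeast strain deficient in DNA damage repair.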

[8] = at 5.0 µM (retest, dose inferred, filed as 0.5)
[9] = at 50.0 µM (retest, dose inferred, filed as 5.0)

Measured: growth inhibition

NC(=O)N1c2ccccc2C=Cc2ccccc21
inactive: [1]; at 1.2 µM -35% | [1]; at 3.7 µM -36% | [1]; at 11.0 µM -38% | [1]; at 33.0 µM -49% | [1]; at 100.0 µM -41% | [2]; at 1.2 µM -20% | [2]; at 3.7 µM -16% | [2]; at 11.0 µM -24% | [2]; at 33.0 µM -24% | [2]; at 100.0 µM -44% | [3]; at 1.2 µM -49% | [3]; at 3.7 µM -73% | [3]; at 11.0 µM -63% | [3]; at 33.0 µM -91% | [3]; at 100.0 µM -65% | [4]; at 1.2 µM -39% | [4]; at 3.7 µM -14% | [4]; [8] 60% | [4]; at 11.0 µM -24% | [4]; at 33.0 µM -42% | [4]; at 50.0 µM -5.55% | [4]; at 100.0 µM -53% | [5]; at 1.2 µM -63% | [5]; at 3.7 µM -55% | [5]; [8] 63% | [5]; at 11.0 µM -55% | [5]; at 33.0 µM -69% | [5]; at 50.0 µM -3.4% | [5]; at 100.0 µM -68% | [6]; at 1.2 µM -42% | [6]; at 3.7 µM -28% | [6]; at 11.0 µM -41% | [6]; at 33.0 µM -37% | [6]; at 100.0 µM -37% | [7]; [8] -12% | [7]; [9] 29% | [7]; at 50.0 µM 15.4%
active: [4]; [9] 99% | [5]; [9] 98%
